Bioassay records from PubChem.
RE007 growth inh = less growth of the S. pombe RE007 Vpr strain; S. pombe RE007 Vpr strain, BacTiter-Glo ATP luminescence, 24 h; Potency, µM (series often up to 92.2 µM), without a hit: at the highest dose activity change, negative = less growth, actives largely listed as inhibitors; 0.21% of 360,000 active; AID 651644; active = well fitted falling curve with a large enough effect; inconclusive = small, poorly fitted or top-dose-only effect; inactive = no such curve, though single readings can be large or run the other way; also: potency is read from the fitted curve at half-maximal effect; nearly all actives have a fitted effect of over 50% in size
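Fission yeast strain RE007, carrying one chromosomally integrated HIV-1 vpr copy, was seeded at OD 0.01 in PMG+AL medium with 23 nL pinned compound. After 24 h at 30 °C and 99% humidity, viability was read by BacTiter-Glo luminescence.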
HCMV inh = human cytomegalovirus inhibition. HFF cells, HCMV-luciferase reporter, 72 h; hits give low values. activity change, negative = inhibition, % at 57.5 µM. 4.5% of 410,000 active. AID 1259415; in the data active = activity change below about -60%; inconclusive = no clear call, values can overlap the other calls; inactive = above about -39%
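Two-dose cell screen: HFF monolayers treated with compounds and infected with luciferase-expressing HCMV at 1 PFU/cell, 72 h at 37C, then lysed for luciferase measurement.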
Sm TGR inh = blocks Schistosoma mansoni thioredoxin glutathione reductase; Q962Y6; purified TGR, DTNB reduction, TNB absorbance 405 nm; Potency, µM (series often up to 114 µM), for the others: at the top dose activity change, negative = inhibition, hits mostly inhibitors; 3% of 360,000 active; AID 485364; also: potency is read from the fitted curve at half-maximal effect; nearly all actives have a fitted effect of over 60% in size
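First, TGR (20 nM dispensed) and NADPH were mixed with compound. Second, a 15 min room-temperature incubation followed. Third, further NADPH and then DTNB were added to start the reaction. Finally, TNB absorbance was monitored kinetically.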
FMDV antiviral = foot and mouth disease virus antiviral activity; FMDV antiviral cell-based qHTS; 1.2% of 410,000 active; Potency, µM (doses to about 57.9 µM), inactives show top-dose activity change, negative = inhibition, usual class: inhibitors; calls by dose curve; tested in HEK293T cells; also: read-out not given here; potency is read from the fitted curve at half-maximal effect; nearly all actives have a fitted effect of over 45% in size
Tb PYK inh = T. brucei pyruvate kinase inhibition. TbPYK enzyme, Kinase-Glo Plus ATP luminescence, 45 min. 0.12% of 410,000 active. Potency, µM (top dose mostly 76.8 µM), for inactives: at the highest dose activity, negative = inhibition, usual class: inhibitors. AID 624173. Q57TT1; also: potency is read from the fitted curve at half-maximal effect; nearly all actives have a fitted effect of over 50% in size
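Enzyme and substrate buffer are dispensed first and compound is pin-transferred. ADP at 130 uM final then starts the reaction, which runs 45 min at room temperature. Detection reagent is added for 10 min before luminescence is imaged.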
FBPA Giardia inh = Giardia lamblia aldolase inhibition | purified Giardia FBPA | Potency, µM (top dose mostly 59.6 µM), without a hit: at the top dose activity, negative = inhibition, actives largely listed as inhibitors | 0.71% of 290,000 active | AID 2451; also: potency is read from the fitted curve at half-maximal effect; nearly all actives have a fitted effect of over 55% in size
Target sequence (A8B2U2 whole entry, looked up): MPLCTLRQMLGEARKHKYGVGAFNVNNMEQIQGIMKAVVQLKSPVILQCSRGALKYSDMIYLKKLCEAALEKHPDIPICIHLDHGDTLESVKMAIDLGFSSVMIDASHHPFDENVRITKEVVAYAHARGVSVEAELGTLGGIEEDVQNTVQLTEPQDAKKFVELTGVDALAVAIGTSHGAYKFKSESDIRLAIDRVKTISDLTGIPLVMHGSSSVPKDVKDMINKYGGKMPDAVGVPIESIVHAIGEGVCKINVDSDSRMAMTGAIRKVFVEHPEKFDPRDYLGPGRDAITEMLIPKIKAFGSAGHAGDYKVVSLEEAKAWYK
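Giardia FBPA (40 nM reagent) was preincubated 10 min at RT with compound (up to 57.5 uM final), then substrate plus GAPDH/TPI/NAD/arsenate coupling system with diaphorase/resazurin was added; resorufin fluorescence (525/598 nm) was read after 20 min.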
Active calls of the source: *; ! = repeats disagree; [ ] = remark or other dose. Only some compounds are listed: those with a hit (about 7.7% of all), similar ones and a draw of the others. Unless noted, calls follow the shape of the dose curve; as a rule, active = well fitted curve in the direction sought with a large enough effect; inconclusive = small, poorly fitted or top-dose-only effect, or another doubt; inactive = no such curve, though single readings can be large; an effect the other way counts as inactive or inconclusive. % is scaled to controls: 0 for no effect and ±100 for the full control effect.

COc1ccc(NC(=O)CCCS(=O)(=O)c2nc(-c3ccccc3OC)cc(C(F)(F)F)n2)c(OC)c1 was read as HCMV inh 13.7, Sm TGR inh -12.9%, FMDV antiviral 7.1% and Tb PYK inh 0.7%.
Screening Cc1nc2ccccc2n1Cc1ccc(Br)cc1 returned RE007 growth inh 2.8%, HCMV inh inconclusive, FMDV antiviral inconclusive and Tb PYK inh 1.4%.
Screening CC(C)(C)c1ccc(C(=O)N2CCN(C(=O)C3CCCCC3)CC2)cc1 returned RE007 growth inh 5.8%, HCMV inh -76.7*, Sm TGR inh 6.7%, FMDV antiviral inconclusive and Tb PYK inh 4.8%.
Screening CCOC(=O)C1CCCN(C2CC(=O)N(c3cccc(C)c3)C2=O)C1 (stereo not given) returned RE007 growth inh 25.1µM*, HCMV inh 8.0, Sm TGR inh 25.1µM*, FMDV antiviral 0.9%, Tb PYK inh 3.8% and FBPA Giardia inh -20.9%.
CCc1ccc(-n2c(SCc3ccccc3Cl)nc3[nH]ncc3c2=O)cc1 was read as HCMV inh -105.3*, Sm TGR inh 0.0%, FMDV antiviral inconclusive and Tb PYK inh 2.3%.
COc1cc(C2c3c(n[nH]c3C)C(=O)N2c2ccc(Br)cc2)ccc1O (stereo not given) was read as RE007 growth inh -8.4%, HCMV inh 9.7, Sm TGR inh 4.47µM*, FMDV antiviral -4.1%, Tb PYK inh -6.3% and FBPA Giardia inh 7.0%.
For COc1ccc(NC(=S)Nc2cnc3ccccc3c2)c(OC)c1 the results were RE007 growth inh -4.5%, HCMV inh -20.1, Sm TGR inh 39.8µM*, FMDV antiviral 1.4%, Tb PYK inh -0.2% and FBPA Giardia inh -5.2%.
`Cc1ccc(C)c(OCCCn2c(-c3ccc(Cl)cc3)nc3ccccc3c2=O)c1` gave HCMV inh 34.1, Sm TGR inh 8.0%, FMDV antiviral -24.2% and Tb PYK inh 2.9%.
`CCN(CC)S(=O)(=O)c1ccc(N2CCN(c3ccccc3OC)CC2)c(N)c1` gave RE007 growth inh -14.1%, HCMV inh -80.2*, Sm TGR inh 1.8%, FMDV antiviral 22.4µM*, Tb PYK inh 5.4% and FBPA Giardia inh -0.6%.
N#CC(C#N)=c1ccc2c(c1)NC1(CCCCC1)N=2 was read as RE007 growth inh inconclusive, HCMV inh -84.5*, Sm TGR inh -22.9%, FMDV antiviral 25.1µM*, Tb PYK inh inconclusive and FBPA Giardia inh inconclusive.
Screening CCC(C)C(C(=O)OCC[N+](C)(CC)CC)c1ccccc1 (stereo not given) returned Tb PYK inh 0.6%.
COc1cc(-c2ccc(N=Nc3ccc4c(S(=O)(=O)O)cc(S(=O)(=O)O)c(N)c4c3O)c(OC)c2)ccc1N=Nc1ccc2c(S(=O)(=O)O)cc(S(=O)(=O)O)c(N)c2c1O was read as FMDV antiviral inconclusive and FBPA Giardia inh 14.1µM*.
`COCCNC(=S)N/N=C/c1ccc(N2CCOCC2)cc1` gave RE007 growth inh -10.7%, HCMV inh -96.9*, Sm TGR inh -17.5%, FMDV antiviral -6.0%, Tb PYK inh 7.0% and FBPA Giardia inh -12.9%.
For CCOC(=O)c1cc(C)n(CC2CCC(C(=O)Nc3ccc(Cl)cc3)CC2)c1C (stereo not given) the results were HCMV inh -79.5*, Sm TGR inh -1.5%, FMDV antiviral inconclusive and Tb PYK inh -13.3%.
Screening N#CC(C#N)=C1NC2(CCCCC2)Cc2ccccc21 returned RE007 growth inh 30.2%, HCMV inh -8.2, Sm TGR inh 0.6%, FMDV antiviral -20.7%, Tb PYK inh 2.9% and FBPA Giardia inh 16.2%.
Screening Cc1ccc(Cl)cc1N1CCN(C(=O)c2ccc3c(c2)CCN3S(C)(=O)=O)CC1 returned HCMV inh -65.7* and Sm TGR inh 0.4%.
Screening O=C(N/N=C/c1ccccc1Cl)c1cccc(F)c1 returned RE007 growth inh -0.3%, HCMV inh 57.6, Sm TGR inh 11.8%, FMDV antiviral 7.8%, Tb PYK inh -12.2% and FBPA Giardia inh -1.6%.
Cc1cccc(OCC(O)Cn2c(NCCCOC(C)C)nc3c2c(=O)[nH]c(=O)n3C)c1 (stereo not given) was read as RE007 growth inh -17.5%, HCMV inh 19.0, Sm TGR inh 7.3%, FMDV antiviral -14.2%, Tb PYK inh -2.5% and FBPA Giardia inh 5.2%.
For CCOc1ccc(-c2nc(CSCC(=O)N3CCN(c4cccc(C(F)(F)F)c4)CC3)c(C)o2)cc1 the results were HCMV inh inconclusive, Sm TGR inh -3.2%, FMDV antiviral inconclusive and Tb PYK inh -3.5%[15.4 µM].
Screening CC(=O)OC1CC(OC2C(O)CC(OC3C(O)CC(OC4CCC5(C)C(CCC6C5CC(O)C5(C)C(C7=CC(=O)OC7)CCC65O)C4)OC3C)OC2C)OC(C)C1OC1OC(CO)C(O)C(O)C1O (stereo not given) returned RE007 growth inh 16.9%, HCMV inh -100.1*, FMDV antiviral inconclusive, Tb PYK inh 2.1% and FBPA Giardia inh 14.9%.
`COc1ccccc1CN(Cc1nc2ccccc2c(=O)[nH]1)C(=O)Nc1ccc(C)cc1` gave RE007 growth inh -0.8%, HCMV inh -27.5, Sm TGR inh 1.3%, Tb PYK inh 2.2% and FBPA Giardia inh -3.3%.
CCOC(=O)c1c(C)[nH]c(CCC(=O)Nc2cc(C)ccc2OC)c1C was read as HCMV inh -4.8, Sm TGR inh 2.3%, FMDV antiviral -14.6% and Tb PYK inh -2.0%.
Screening O=S1(=O)CCC(NC(=S)SCCOc2ccccc2)C1 (stereo not given) returned RE007 growth inh 6.6%, HCMV inh -69.5*, Sm TGR inh inconclusive, FMDV antiviral 14.1µM*, Tb PYK inh 2.4% and FBPA Giardia inh 1.1%.
`Cc1ccc(C(c2c(O)nc3n(c2=O)CCS3)c2c(O)nc3n(c2=O)CCS3)cc1` gave RE007 growth inh 3.7%, HCMV inh 0.4, Sm TGR inh 2.82µM*, FMDV antiviral -15.5%, Tb PYK inh -10.1% and FBPA Giardia inh -5.2%.
CCOC(=O)N1CCN(c2ncc3c(n2)CC(c2ccc(OC)c(OC)c2)CC3=O)CC1 (stereo not given) was read as HCMV inh -9.2, Sm TGR inh 4.47µM*, FMDV antiviral 14.1µM* and Tb PYK inh -3.8%.
`CCOC(=O)[C@]1(C(NC(=O)OC)c2cccc(F)c2)CCCC1=O` (stereo not given in full) gave FBPA Giardia inh -0.1%[12.9 µM].
`CC(C)n1c(NCCc2ccccc2)nc2c1c(=O)n(C)c(=O)n2C` gave RE007 growth inh 15.3%, HCMV inh -87.4*, Sm TGR inh -13.9%, FMDV antiviral 15.8µM*, Tb PYK inh 10.8% and FBPA Giardia inh -4.5%.
Screening O=C(CCSCc1ccc(Cl)cc1)N1CCN(c2ccccc2F)CC1 returned HCMV inh -33.1, Sm TGR inh 1.4%, FMDV antiviral -18.6% and Tb PYK inh -1.6%.
`COc1cc(Cl)c(NC2=CC(=O)C(=O)c3ccccc32)c(OC)c1` gave RE007 growth inh 0.9%, HCMV inh -97.0*, Sm TGR inh inconclusive, FMDV antiviral inconclusive and Tb PYK inh -5.9%.
